Screens deposited in PubChem BioAssay by Johns Hopkins Ion Channel Center.
CHT allo act = allosterically activates the human high affinity choline transporter. AID 488977. 0.49% of 310,000 active. B-score at 10 µM. CHT-expressing cells, membrane potential dye, choline EC20; stronger effect = higher value; LV-AA mutant CHT in HEK293 cells;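 active = initial fluorescence not abnormally high and integrated response B-score, plate-corrected, over 3 SD above library mean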
Target sequence (Q9GZV3 whole entry, looked up): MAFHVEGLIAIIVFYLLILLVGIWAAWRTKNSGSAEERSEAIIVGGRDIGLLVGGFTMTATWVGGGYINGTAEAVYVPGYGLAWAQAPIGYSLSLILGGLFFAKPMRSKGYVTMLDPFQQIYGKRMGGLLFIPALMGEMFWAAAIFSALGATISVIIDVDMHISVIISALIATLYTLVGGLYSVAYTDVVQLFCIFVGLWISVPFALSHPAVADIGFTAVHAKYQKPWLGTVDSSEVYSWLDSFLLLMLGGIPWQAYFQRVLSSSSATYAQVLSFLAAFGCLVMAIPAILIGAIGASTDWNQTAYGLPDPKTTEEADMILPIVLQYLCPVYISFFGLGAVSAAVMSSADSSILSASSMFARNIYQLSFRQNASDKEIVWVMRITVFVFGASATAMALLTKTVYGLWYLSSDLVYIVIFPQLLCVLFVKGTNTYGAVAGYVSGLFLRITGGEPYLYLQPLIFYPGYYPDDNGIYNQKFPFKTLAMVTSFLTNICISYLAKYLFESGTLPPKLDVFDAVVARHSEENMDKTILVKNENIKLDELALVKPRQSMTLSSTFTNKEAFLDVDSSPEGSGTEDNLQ
CHT inh = inhibits the human high affinity choline transporter. Q9GZV3. CHT-expressing cells, membrane potential dye, choline response; stronger effect = lower value. B-score at 10 µM. 0.86% of 310,000 active;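 active = B-score over 3 SD under the library average, and starting fluorescence ratio not unusually high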;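 also: choline stimulus applied at its EC90 after an EC20 pre-addition; B-score computed on integrated fluorescence ratio after choline addition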
TMEM16A inh = blocks the mouse calcium-activated chloride channel TMEM16A | HEK293 TMEM16A/YFP iodide influx fluorescence, ionomycin | normalized B-score (activity score, 25-100; higher = stronger inhibition) at 10 µM | 1.2% of 310,000 active | AID 588511;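 active = ratio plate-corrected score three or more library SD toward inhibition, starting fluorescence score within five deviations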;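 also: score derived from kinetic fluorescence span divided by baseline fluorescence per well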
TMEM16A act = mouse TMEM16A channel activation, primary screen; Q8BHY3; HEK293 TMEM16A/YFP-H148Q/I152L, iodide quench fluorescence; stronger effect = lower value; B-score at 10 µM; 0.3% of 340,000 active;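 active = fluorescence-ratio B-score plate-corrected deviation score at least 3 library SD below zero, with starting fluorescence score within 5 deviations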;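 also: channel opened by trigger with iodide after compound preincubation; score built on the fluorescence ratio of max minus min over baseline; more negative score means more quench and so TMEM16A activation or potentiation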
TMEM16A reconf = TMEM16A (mouse) chloride channel inhibition, re-confirmation; 39% of 2,300 active; inhibition, % at 10 µM; HEK293 TMEM16A/YFP-H148Q, iodide quench fluorescence; ionomycin added to raise cell calcium; shares compounds with TMEM16A inh;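 active = mean duplicate percent inhibition, scaled so buffer wells are 0 and the reference blocker 100, over three buffer SD above buffer mean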
TMEM16A Ca cntr = calcium mobilization counter-screen hit for TMEM16A inhibitor series; shares compounds with TMEM16A inh; TMEM16A/YFP HEK293, Fluo4 calcium mobilization; calcium response (% of ionomycin), % at 10 µM; 2% of 2,300 active; AID 652231;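 active = duplicate-averaged calcium signal over 20% of the ionomycin maximum, relative to buffer baseline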;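 also: each well's signal is peak minus trough fluorescence divided by its pre-addition baseline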
YFP-HEK293 quench = acts in parental YFP-HEK293 cells lacking TMEM16A, counter-screen. shares compounds with TMEM16A inh. iodide YFP quench, ionomycin. YFP ratio F(max-min)/F0 at 10 µM. 2,300 tested, under 10 active. AID 652233;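 active = yellow fluorescent protein signal ratio exceeding the buffer control mean by over 5 SD of those controls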;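 also: ratio is mean of duplicate wells from kinetic YFP trace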
ClC-1 rat inh = blocks the rat ClC-1 voltage-dependent chloride channel. shares compounds with TMEM16A inh. CHO ClC-1-YFP, iodide influx fluorescence quench; iodide control reads 0, buffer control 100. ratio percent, % at 10 µM. 2,300 tested, under 10 active. AID 652236;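 active = duplicate-mean ratio percent above the mean of iodide-only control wells, which defines zero, plus 5 of their SD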;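 also: higher percent means stronger block of ClC-1 iodide influx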
Large screens that a line does not name were inactive (follow-up assays come after a bar, where shown). Compounds with a hit are over-represented: about 2.4% of the library has one in this group of screens.

CSc1nc2ccc(NS(=O)(=O)c3ccc4c(c3)OCCO4)cc2s1	TMEM16A inh 100 | TMEM16A reconf 18% | TMEM16A Ca cntr inactive | YFP-HEK293 quench inactive | ClC-1 rat inh inactive
COc1ccc(C2C(CC(=O)O)=C(Nc3ccccc3)C(=O)N2c2ccccc2)cc1 (configuration not stated)	none
O=C(c1ccc2c(c1)OCO2)C1CCCN(Cc2ccc(OC(F)F)cc2)C1 (configuration not stated)	TMEM16A inh 25 | TMEM16A reconf 21% | TMEM16A Ca cntr inactive | YFP-HEK293 quench inactive | ClC-1 rat inh inactive
Clc1ccccc1CSC1=NCCCN1	TMEM16A inh 100 | TMEM16A reconf inactive | TMEM16A Ca cntr inactive | YFP-HEK293 quench inactive | ClC-1 rat inh inactive
O=C(NCc1ccccc1)c1cc2nc(C3CC3)cc(C(F)(F)F)n2n1	TMEM16A inh 100 | TMEM16A reconf inactive | TMEM16A Ca cntr inactive | YFP-HEK293 quench inactive | ClC-1 rat inh inactive
Cc1cc(/C=N/n2cnnc2)c(C)n1-c1ccc(OCc2ccc(Cl)cc2)cc1	TMEM16A inh 100 | TMEM16A reconf 24% | TMEM16A Ca cntr inactive | YFP-HEK293 quench inactive | ClC-1 rat inh inactive
O=c1c(Sc2ccccc2)c(C(F)(F)F)[nH]n1-c1ccccc1	TMEM16A inh 100 | TMEM16A reconf 23.5% | TMEM16A Ca cntr inactive | YFP-HEK293 quench inactive | ClC-1 rat inh inactive
CCc1ccc(C(C)NC(=O)Cn2cnc3c(=O)n(C)c(=O)n(C)c32)cc1 (configuration not stated)	TMEM16A inh 25 | TMEM16A reconf inactive | TMEM16A Ca cntr inactive | YFP-HEK293 quench inactive | ClC-1 rat inh inactive
O=C(NCCc1ccccc1)c1cc2sccc2n1Cc1ccccc1	none (no result: TMEM16A act)
COc1ccc(-c2csc(NC(=O)C3CCN(C(=O)c4ccc(F)cc4)CC3)n2)cc1OC	TMEM16A inh 100 | TMEM16A reconf 20% | TMEM16A Ca cntr inactive | YFP-HEK293 quench inactive | ClC-1 rat inh inactive
COc1ccccc1C(=O)N1CCN(C(=O)COc2cccc(C)c2)CC1	none
CC(C)n1cc(C(N)=S)c(=O)n(Cc2ccccc2)c1=O	none
CSc1nc(C(=O)N2CCCC(C(=O)c3ccc(Cl)cc3)C2)cs1 (configuration not stated)	none
Oc1ccccc1Cc1c(O)ccc2ccccc12	TMEM16A inh 25 | TMEM16A reconf 38% | TMEM16A Ca cntr inactive | YFP-HEK293 quench inactive | ClC-1 rat inh inactive
Cn1c(CNc2nc3ccccc3n2CCN2CCCCC2)nc2ccccc21	TMEM16A inh 25 | TMEM16A reconf inactive | TMEM16A Ca cntr inactive | YFP-HEK293 quench inactive | ClC-1 rat inh inactive
Cc1csc(NC(=O)c2ccc(OCC3CCCO3)cc2)n1 (configuration not stated)	none
CC(C)OCCCNc1ncnc2c1[nH]c1ccccc12	TMEM16A inh 100 | TMEM16A reconf 38% | TMEM16A Ca cntr inactive | YFP-HEK293 quench inactive | ClC-1 rat inh inactive
O=C(Oc1cccc(Nc2ncnc3ccccc23)c1)c1ccccc1Cl	TMEM16A inh 100 | TMEM16A reconf 18% | TMEM16A Ca cntr inactive | YFP-HEK293 quench inactive | ClC-1 rat inh inactive
Cc1oncc1-c1csc(-c2ccccc2)n1	TMEM16A inh 100 | TMEM16A reconf inactive | TMEM16A Ca cntr inactive | YFP-HEK293 quench inactive | ClC-1 rat inh inactive
CC(=O)Nc1ccc(NC(=O)c2ccccc2Sc2ccc([N+](=O)[O-])cc2Cl)cc1	none
CCN(C(=O)CN1CCN(c2ccccc2F)CC1)c1c(N)n(Cc2ccccc2)c(=O)[nH]c1=O	TMEM16A inh 100 | TMEM16A reconf inactive | TMEM16A Ca cntr inactive | YFP-HEK293 quench inactive | ClC-1 rat inh inactive
CCS(=O)(=O)Nc1cccc(C2=NN(S(=O)(=O)c3ccccc3)C(c3ccco3)C2)c1 (configuration not stated)	none
O=C(CSc1nnc(Cc2cc(=O)[nH]c(=O)[nH]2)n1-c1ccccc1)N1CCCCC1	none | TMEM16A reconf inactive | TMEM16A Ca cntr inactive | YFP-HEK293 quench inactive | ClC-1 rat inh inactive
CC(=O)c1c(O)cc(O)c(C(C)=O)c1O	TMEM16A inh 100 | TMEM16A reconf 31.0% | TMEM16A Ca cntr inactive | YFP-HEK293 quench inactive | ClC-1 rat inh inactive
C#CCOCCOCCOCCNc1nc(N2CCN(C(=O)CCCCCCCCCCNC(=O)[C@H](CO)n3cc(CCCSC)nn3)CC2)nc(N2CCN(C(=O)CCCCCCCCCCNC(=O)[C@H](CCCCN)n3cc(CCO)nn3)CC2)n1	none (no result: CHT allo act, CHT inh, TMEM16A inh)
CCOc1cc(S(=O)(=O)NCc2ccccn2)c(C)cc1C	TMEM16A inh 100 (no result: TMEM16A act) | TMEM16A reconf inactive | TMEM16A Ca cntr inactive | YFP-HEK293 quench inactive | ClC-1 rat inh inactive
C/C(Cc1ccccc1)=N\NC(=O)CNC(=O)Cc1ccc(Cl)cc1	none
C[C@@H]1CCCCCCCCC(=O)OCCN(C(=O)OC(C)(C)C)[C@H](C)CCCCCCCCC(=O)OCCN(C(=O)OC(C)(C)C)[C@H](C)CCCCCCCCC(=O)OCCN(C(=O)OC(C)(C)C)[C@H](C)CCCCCCCCC(=O)OCCN1C(=O)OC(C)(C)C	none (no result: CHT allo act, CHT inh, TMEM16A inh)
Cc1cccc(S(=O)(=O)C(C#N)c2nc3ccccc3nc2N2CC(C)OC(C)C2)c1 (configuration not stated)	TMEM16A inh 25 | TMEM16A reconf 18% | TMEM16A Ca cntr inactive | YFP-HEK293 quench inactive | ClC-1 rat inh inactive
Cc1ccc(S(=O)(=O)Cc2ccc(C(=O)NCc3ccc4c(c3)OCO4)o2)cc1	none
Cc1cc(C)c(S(=O)(=O)Nc2ccccc2-c2ccccc2)c(C)c1	TMEM16A inh 25 | TMEM16A reconf inactive | TMEM16A Ca cntr inactive | YFP-HEK293 quench inactive | ClC-1 rat inh inactive
COc1ccccc1NC(=O)C(Sc1ccccc1)c1ccccc1 (configuration not stated)	none
S=c1[nH]nc(C2CCCCC2)n1/N=C/c1ccco1	none
CCOc1cc(S(=O)(=O)NCCc2ccc(OC)c(OC)c2)c(OCC)cc1-n1cnnn1	TMEM16A inh 25 | TMEM16A reconf inactive | TMEM16A Ca cntr inactive | YFP-HEK293 quench inactive | ClC-1 rat inh inactive
COc1cccc(NC(=O)Nc2nc(-c3ccc(OC)c(OC)c3)cs2)c1	TMEM16A inh 25 | TMEM16A reconf 20% | TMEM16A Ca cntr inactive | YFP-HEK293 quench inactive | ClC-1 rat inh inactive
Cc1cc(C(=O)CSc2nnnn2C)c(C)n1-c1ccc2c(c1)OCCO2	none
O=[N+]([O-])c1cccnc1SCc1c(F)cccc1Cl	none
O=C(CC1Sc2ccccc2NC1=O)OCc1cc(=O)oc2cc(O)ccc12 (configuration not stated)	TMEM16A inh 25 | TMEM16A reconf 32% | TMEM16A Ca cntr inactive | YFP-HEK293 quench inactive | ClC-1 rat inh inactive
CCCCN(CC)CCCNC(=O)c1ccc(CS(=O)(=O)c2c(Cl)cccc2Cl)o1	none
Cc1ccc(NC(=O)CNc2ccc(N3CCOCC3)cc2)cc1S(=O)(=O)N(C)C	none
COc1ccc(F)cc1S(=O)(=O)Nc1cc2c3c(c1)CCC(=O)N3CCC2	none
Cc1cc(C)cc(OCC(=O)N2N=C(c3cccnc3)CC2(O)C(F)(F)F)c1 (configuration not stated)	none
CCOC(=O)C1=C(c2ccccc2)OC(N)=C(C#N)C1c1cccs1 (configuration not stated)	none
O=[N+]([O-])c1ccc(SCc2c(F)cccc2Cl)nc1	TMEM16A inh 25 | TMEM16A reconf 16% | TMEM16A Ca cntr inactive | YFP-HEK293 quench inactive | ClC-1 rat inh inactive
